# Source: the supplement of paper PMC8728848
# Shown is part of a subset that was picked to be rich in the strongest signals.
# B1: LSL-150 (Laetiporus sulphureus), Q7Z8V1 (protein)
# chain: MTDIYIPPEGLYFRLLGFASRQVIFARNSPSPDVGLSPVNDQATDQYFSLIYGTGEHAGLYAIKSKATGKVLFSRRPAEPYVGQIDGDGRYPDNWFKIEPGKTYLSKYFRLVQPSTGTALVSRTHLQPYFWNHPQTEVFDDQYFTFLFEDHHHHHH
# Legend:
# Assay in all cases: glycan array binding signal (z-score within array); higher = stronger binding
# Conditions in all cases: glycan notation: IUPAC condensed, linker removed
# [1] = target: Fuc(a1-2)Gal(b1-3)GalNAc(a1-3)[Fuc(a1-2)]Gal(b1-4)Glc
# How it was run: (§1)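 Negative Z-scores can be read as non-binding. The Z-score is calculated within each array and then averaged across arrays of one protein sequence at different concentrations or buffers and across linkers. Arrays, 3228 in all, were curated from the Consortium for Functional Glycomics database and kept only where the protein sequence was available.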
# [2] = target: Fuc(a1-2)Gal(b1-4)GlcNAc(b1-3)[Fuc(a1-3)[Gal(b1-4)]GlcNAc(b1-6)]Gal(b1-4)Glc
# How it was run: as §1
# [3] = target: Fuc(a1-2)Gal(b1-4)[Fuc(a1-3)]GlcNAc(b1-3)[Neu5Ac(a2-6)Gal(b1-4)GlcNAc(b1-6)]Gal(b1-4)Glc
# How it was run: as §1
# [4] = target: Fuc(a1-2)[Gal(a1-3)]Gal(b1-3)GlcNAc
# How it was run: as §1
# [5] = target: Fuc(a1-2)[Gal(a1-3)]Gal(b1-4)GlcNAc(b1-6)GalNAc
# How it was run: as §1
# [6] = target: Fuc(a1-2)[GalNAc(a1-3)]Gal(b1-3)GalNAc(b1-3)Gal(a1-4)Gal(b1-4)Glc
# How it was run: as §1
# [7] = target: Gal(a1-3)Gal(b1-4)GlcNAc(b1-2)Man
# How it was run: as §1
# [8] = target: Gal(b1-3)GlcNAc(b1-3)Gal(b1-4)GlcNAc
# How it was run: as §1
# [9] = target: Gal(b1-4)GlcNAc(b1-3)Gal(b1-3)GalNAc
# How it was run: as §1
# [10] = target: Gal(b1-4)GlcNAc(b1-3)Gal(b1-4)GlcNAc(b1-3)Gal(b1-4)GlcNAc(b1-2)Man(a1-3)[Gal(b1-4)GlcNAc(b1-3)Gal(b1-4)GlcNAc(b1-3)Gal(b1-4)GlcNAc(b1-2)Man(a1-6)]Man(b1-4)GlcNAc(b1-4)[Fuc(a1-6)]GlcNAc
# How it was run: as §1
# [11] = target: Gal(b1-4)GlcNAc(b1-3)Gal(b1-4)GlcNAc(b1-3)Gal(b1-4)GlcNAc(b1-2)[Gal(b1-4)GlcNAc(b1-3)Gal(b1-4)GlcNAc(b1-3)Gal(b1-4)GlcNAc(b1-6)]Man(a1-6)[Gal(b1-4)GlcNAc(b1-3)Gal(b1-4)GlcNAc(b1-3)Gal(b1-4)GlcNAc(b1-2)Man(a1-3)]Man(b1-4)GlcNAc(b1-4)[Fuc(a1-6)]GlcNAc
# How it was run: as §1
# [12] = target: Gal(b1-4)GlcNAc(b1-3)Gal(b1-4)GlcNAc(b1-3)Gal(b1-4)GlcNAc(b1-3)Gal(b1-4)GlcNAc(b1-2)Man(a1-3)[Gal(b1-4)GlcNAc(b1-3)Gal(b1-4)GlcNAc(b1-3)Gal(b1-4)GlcNAc(b1-3)Gal(b1-4)GlcNAc(b1-2)Man(a1-6)]Man(b1-4)GlcNAc(b1-4)GlcNAc
# How it was run: as §1
# [13] = target: Gal(b1-4)GlcNAc(b1-3)Gal(b1-4)GlcNAc(b1-3)Gal(b1-4)GlcNAc(b1-3)Gal(b1-4)GlcNAc(b1-2)Man(a1-3)[Gal(b1-4)GlcNAc(b1-3)Gal(b1-4)GlcNAc(b1-3)Gal(b1-4)GlcNAc(b1-3)Gal(b1-4)GlcNAc(b1-2)Man(a1-6)]Man(b1-4)GlcNAc(b1-4)[Fuc(a1-6)]GlcNAc
# How it was run: as §1
# [14] = target: Gal(b1-4)GlcNAc(b1-3)Gal(b1-4)GlcNAc(b1-3)Gal(b1-4)GlcNAc(b1-3)Gal(b1-4)GlcNAc(b1-2)[Gal(b1-4)GlcNAc(b1-3)Gal(b1-4)GlcNAc(b1-3)Gal(b1-4)GlcNAc(b1-3)Gal(b1-4)GlcNAc(b1-6)]Man(a1-6)[Gal(b1-4)GlcNAc(b1-3)Gal(b1-4)GlcNAc(b1-3)Gal(b1-4)GlcNAc(b1-3)Gal(b1-4)GlcNAc(b1-2)Man(a1-3)]Man(b1-4)GlcNAc(b1-4)[Fuc(a1-6)]GlcNAc
# How it was run: as §1
# [15] = target: Gal(b1-4)GlcNAc(b1-3)Gal(b1-4)GlcNAc(b1-3)Gal(b1-4)GlcNAc(b1-3)Gal(b1-4)GlcNAc(b1-3)Gal(b1-4)GlcNAc(b1-2)Man(a1-3)[Gal(b1-4)GlcNAc(b1-3)Gal(b1-4)GlcNAc(b1-3)Gal(b1-4)GlcNAc(b1-3)Gal(b1-4)GlcNAc(b1-3)Gal(b1-4)GlcNAc(b1-2)Man(a1-6)]Man(b1-4)GlcNAc(b1-4)GlcNAc
# How it was run: as §1
# [16] = target: Gal(b1-4)GlcNAc(b1-3)Gal(b1-4)GlcNAc(b1-3)Gal(b1-4)GlcNAc(b1-3)Gal(b1-4)GlcNAc(b1-3)Gal(b1-4)GlcNAc(b1-2)Man(a1-3)[Gal(b1-4)GlcNAc(b1-3)Gal(b1-4)GlcNAc(b1-3)Gal(b1-4)GlcNAc(b1-3)Gal(b1-4)GlcNAc(b1-3)Gal(b1-4)GlcNAc(b1-2)Man(a1-6)]Man(b1-4)GlcNAc(b1-4)[Fuc(a1-6)]GlcNAc
# How it was run: as §1
# [17] = target: Gal(b1-4)GlcNAc(b1-3)Gal(b1-4)GlcNAc(b1-3)Gal(b1-4)GlcNAc(b1-3)Gal(b1-4)GlcNAc(b1-3)Gal(b1-4)GlcNAc(b1-2)[Gal(b1-4)GlcNAc(b1-3)Gal(b1-4)GlcNAc(b1-3)Gal(b1-4)GlcNAc(b1-3)Gal(b1-4)GlcNAc(b1-3)Gal(b1-4)GlcNAc(b1-6)]Man(a1-6)[Gal(b1-4)GlcNAc(b1-3)Gal(b1-4)GlcNAc(b1-3)Gal(b1-4)GlcNAc(b1-3)Gal(b1-4)GlcNAc(b1-3)Gal(b1-4)GlcNAc(b1-2)Man(a1-3)]Man(b1-4)GlcNAc(b1-4)[Fuc(a1-6)]GlcNAc
# How it was run: as §1
# [18] = target: Gal(b1-4)GlcNAc(b1-3)Gal(b1-4)GlcNAc(b1-3)Gal(b1-4)GlcNAc(b1-3)Gal(b1-4)GlcNAc(b1-3)Gal(b1-4)GlcNAc(b1-3)Gal(b1-4)GlcNAc(b1-2)Man(a1-3)[Gal(b1-4)GlcNAc(b1-3)Gal(b1-4)GlcNAc(b1-3)Gal(b1-4)GlcNAc(b1-3)Gal(b1-4)GlcNAc(b1-3)Gal(b1-4)GlcNAc(b1-3)Gal(b1-4)GlcNAc(b1-2)Man(a1-6)]Man(b1-4)GlcNAc(b1-4)GlcNAc
# How it was run: as §1
# [19] = target: Gal(b1-4)GlcNAc(b1-3)Gal(b1-4)GlcNAc(b1-3)[Gal(b1-4)GlcNAc(b1-3)Gal(b1-4)GlcNAc(b1-6)]GalNAc
# How it was run: as §1
# Gal3S(b1-4)Glc = target: Gal3S(b1-4)Glc
# How it was run: as §1
# GalNAc(b1-3)Gal = target: GalNAc(b1-3)Gal
# How it was run: as §1
# GalNAc(b1-4)GlcNAc6S = target: GalNAc(b1-4)GlcNAc6S
# How it was run: as §1
# [20] = target: Glc(a1-6)Glc(a1-6)Glc(a1-6)Glc
# How it was run: as §1
# [21] = target: GlcNAc(b1-2)Man(a1-3)[GlcNAc(b1-2)Man(a1-6)]Man(b1-4)GlcNAc(b1-4)GlcNAc
# How it was run: as §1
# GlcNAc(b1-3)Gal = target: GlcNAc(b1-3)Gal
# How it was run: as §1
# [22] = target: GlcNAc(b1-3)Gal(b1-4)GlcNAc(b1-3)Gal(b1-4)GlcNAc(b1-2)Man(a1-3)[GlcNAc(b1-3)Gal(b1-4)GlcNAc(b1-3)Gal(b1-4)GlcNAc(b1-2)Man(a1-6)]Man(b1-4)GlcNAc(b1-4)GlcNAc
# How it was run: as §1
# [23] = target: GlcNAc(b1-3)Gal(b1-4)GlcNAc(b1-3)Gal(b1-4)GlcNAc(b1-3)Gal(b1-4)GlcNAc(b1-3)Gal(b1-4)GlcNAc(b1-2)Man(a1-3)[GlcNAc(b1-3)Gal(b1-4)GlcNAc(b1-3)Gal(b1-4)GlcNAc(b1-3)Gal(b1-4)GlcNAc(b1-3)Gal(b1-4)GlcNAc(b1-2)Man(a1-6)]Man(b1-4)GlcNAc(b1-4)GlcNAc
# How it was run: as §1
# [24] = target: GlcNAc(b1-3)Gal(b1-4)GlcNAc(b1-3)Gal(b1-4)GlcNAc(b1-3)Gal(b1-4)GlcNAc(b1-3)Gal(b1-4)GlcNAc(b1-2)[GlcNAc(b1-3)Gal(b1-4)GlcNAc(b1-3)Gal(b1-4)GlcNAc(b1-3)Gal(b1-4)GlcNAc(b1-3)Gal(b1-4)GlcNAc(b1-6)]Man(a1-6)[GlcNAc(b1-3)Gal(b1-4)GlcNAc(b1-3)Gal(b1-4)GlcNAc(b1-3)Gal(b1-4)GlcNAc(b1-3)Gal(b1-4)GlcNAc(b1-2)Man(a1-3)]Man(b1-4)GlcNAc(b1-4)[Fuc(a1-6)]GlcNAc
# How it was run: as §1
# Kdn(a2-3)Gal(b1-3)GalNAc = target: Kdn(a2-3)Gal(b1-3)GalNAc
# How it was run: as §1
# Man(a1-3)[Man(a1-6)]Man = target: Man(a1-3)[Man(a1-6)]Man
# How it was run: as §1
# [25] = target: Neu5Ac(a2-3)Gal(b1-3)[Neu5Ac(a2-6)]GalNAc
# How it was run: as §1
# [26] = target: Neu5Ac(a2-3)Gal(b1-4)[Fuc(a1-3)]GlcNAc(b1-6)[Neu5Ac(a2-3)Gal(b1-3)]GalNAc
# How it was run: as §1
# [27] = target: Neu5Ac(a2-3)GalNAc(b1-4)GlcNAc
# How it was run: as §1
# [28] = target: Neu5Ac(a2-6)Gal(b1-4)GlcNAc(b1-2)Man(a1-3)[Neu5Ac(a2-6)Gal(b1-4)GlcNAc(b1-2)Man(a1-6)]Man(b1-4)GlcNAc(b1-4)[Fuc(a1-6)]GlcNAc
# How it was run: as §1
# [29] = target: Neu5Ac(a2-6)Gal(b1-4)GlcNAc(b1-3)Gal(b1-4)GlcNAc
# How it was run: as §1
# [30] = target: Neu5Ac(a2-6)Gal(b1-4)GlcNAc(b1-6)GalNAc
# How it was run: as §1
# [31] = target: Neu5Ac(a2-6)Gal(b1-4)GlcNAc(b1-6)[Gal(b1-3)]GalNAc
# How it was run: as §1
# Neu5Gc(a2-3)Gal(b1-4)Glc = target: Neu5Gc(a2-3)Gal(b1-4)Glc
# How it was run: as §1
# [32] = target: Neu5Gc(a2-6)Gal(b1-4)GlcNAc
# How it was run: as §1
# [33] = target: Neu5Gc(a2-8)Neu5Gc(a2-3)Gal(b1-4)GlcNAc(b1-3)Gal(b1-4)GlcNAc
# How it was run: as §1
binder,measurement,setting,value
B1,glycan array binding signal (z-score),[1],-0.208
same,glycan array binding signal (z-score),[2],-0.2
same,glycan array binding signal (z-score),[3],-0.204
same,glycan array binding signal (z-score),[4],-0.206
same,glycan array binding signal (z-score),[5],-0.207
same,glycan array binding signal (z-score),[6],-0.209
same,glycan array binding signal (z-score),[7],-0.208
same,glycan array binding signal (z-score),[8],-0.124
same,glycan array binding signal (z-score),[9],-0.205
same,glycan array binding signal (z-score),[10],5.23
same,glycan array binding signal (z-score),[11],5.29
same,glycan array binding signal (z-score),[12],5.88
same,glycan array binding signal (z-score),[13],6.24
same,glycan array binding signal (z-score),[14],6.23
same,glycan array binding signal (z-score),[15],5.44
same,glycan array binding signal (z-score),[16],6.16
same,glycan array binding signal (z-score),[17],6.2
same,glycan array binding signal (z-score),[18],5.13
same,glycan array binding signal (z-score),[19],0.034
same,glycan array binding signal (z-score),Gal3S(b1-4)Glc,-0.196
same,glycan array binding signal (z-score),GalNAc(b1-3)Gal,-0.207
same,glycan array binding signal (z-score),GalNAc(b1-4)GlcNAc6S,-0.203
same,glycan array binding signal (z-score),[20],-0.207
same,glycan array binding signal (z-score),[21],-0.205
same,glycan array binding signal (z-score),GlcNAc(b1-3)Gal,-0.195
same,glycan array binding signal (z-score),[22],0.937
same,glycan array binding signal (z-score),[23],5.26
same,glycan array binding signal (z-score),[24],7.09
same,glycan array binding signal (z-score),Kdn(a2-3)Gal(b1-3)GalNAc,-0.201
same,glycan array binding signal (z-score),Man(a1-3)[Man(a1-6)]Man,-0.2
same,glycan array binding signal (z-score),[25],-0.208
same,glycan array binding signal (z-score),[26],-0.203
same,glycan array binding signal (z-score),[27],-0.213
same,glycan array binding signal (z-score),[28],-0.208
same,glycan array binding signal (z-score),[29],-0.079
same,glycan array binding signal (z-score),[30],-0.203
same,glycan array binding signal (z-score),[31],-0.194
same,glycan array binding signal (z-score),Neu5Gc(a2-3)Gal(b1-4)Glc,-0.205
same,glycan array binding signal (z-score),[32],-0.206
same,glycan array binding signal (z-score),[33],-0.196
